Screening results as filed in PubChem.
MITF TRPM1 inh: MITF TRPM1 promoter inhibition in SK-MEL-5 cells | AID 488899 | SK-MEL-5 TRPM1 promoter luciferase, 24 h | inhibition, % at 12.5 µM | 330,000 tested, 0.83% active;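 active = mean inhibition across replicates of 60% or more, whatever share of single replicates reaches that level; inconclusive = some that reach 60%, reason not given; inactive = mean inhibition across replicates below 60%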
Shn3 3UTR inh: Schnurri-3 reporter inhibition in Clone20 osteoblasts | inhibition, % at 12.5 µM | Clone20 osteoblast Shn3 3'UTR firefly luciferase, 24 h | 360,000 tested, 0.52% active;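 active = mean inhibition of at least 75% with every replicate also reaching 75%; inconclusive = mean inhibition at least 75% but some replicate below; inactive = mean inhibition below 75%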;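 note: 0% = median of neutral control wells and 100% = pilot-screen positive control compound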
697 NFkB inh: inhibitors of the PMA/ionomycin-induced NF-kB reporter in 697 B cells. 697 B-cell NF-kB luciferase reporter, 16 h. inhibition, % at 4 µM. 330,000 tested, 0.33% active. AID 435022; in the data active = inhibition above about 35%
Jurkat NFkB inh: inhibitors of the PMA/ionomycin-induced NF-kB reporter in Jurkat cells; PMA/ionomycin-induced NF-kB luciferase reporter, luminescence; inhibition, % at 4 µM; 330,000 tested, 0.53% active; in the data active = inhibition above about 50%
LMP1 NFkB inh: inhibitors of Epstein-Barr LMP1-induced NF-kappaB reporter | inhibition, % at 12.5 µM | LMP1-induced NF-kappaB luciferase reporter cells, luminescence | 350,000 tested, 0.69% active; in the data active = inhibition above about 41%; inconclusive = no clear call, values can overlap the other calls;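 note: 0% = neutral control wells and 100% = reference inhibitor control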
Gli-Sufu antag: blocks Gli-Sufu signaling in a luciferase reporter. Sufu-KO-LIGHT fibroblasts, Gli luciferase reporter luminescence. inhibition, % at 5 µM. 340,000 tested, 0.74% active;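 active = inhibition above about 55%, limit read from the data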;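 note: 0% = DMSO-treated cells and 100% = wells with medium but no cells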
* = called active by the depositor; u = inconclusive; x = no result shown; ! = not active in a repeat. A selection: hits, their analogues and other compounds. The true share with any hit is near 2.3%.

SMILES | MITF TRPM1 inh | Shn3 3UTR inh | 697 NFkB inh | Jurkat NFkB inh | LMP1 NFkB inh | Gli-Sufu antag
CC(=O)c1ccc(OCC(=O)N2CCCC2c2ccc3c(c2)OCCCO3)cc1 (configuration not stated) | -8 | 9 | 13 | 1 | -1 | -2
CCCCC(=O)NC(c1cccc([N+](=O)[O-])c1)c1ccc2cccnc2c1O (configuration not stated) | 57 | 89* | x | x | 50* | 62*
CC(O)c1nc2ccccc2n1CCCOc1ccccc1 (configuration not stated) | 1 | 6 | -18 | 12 | 5 | 1
CN(CCc1ccccn1)S(=O)(=O)c1ccc(F)cc1 | 4 | 11 | -8 | -22 | 12 | -2
Fc1ccccc1COc1cccc(/C=N/n2cnnc2)c1 | -4 | 21 | -24 | -7 | 6 | -8
CCN1C/C(=C/c2ccc(N3CCOCC3)cc2)C(=O)/C(=C/c2ccc(N3CCOCC3)cc2)C1 | 93* | 65 | x | x | -69 | 6
O=C(N(c1ccccn1)c1ccccn1)C12CC3CC(CC(Cl)(C3)C1)C2 | -1 | 5 | 3 | -10 | 0 | 7
CC1CCCN(C(=O)C2CCN(C(=O)Nc3ccccc3)CC2)C1 (configuration not stated) | 6 | 5 | 8 | 11 | 5 | -8
CCOC(=O)Cc1ccc(NCc2ccc(Cl)cc2)cc1 | -3 | 5 | -1 | 11 | -1 | -6
O=C1c2cccc3c([N+](=O)[O-])ccc(c23)C(=O)N1c1ccccn1 | 34 | 37 | -106 | 34 | 55* | 7
CCc1ccc(S(=O)(=O)NCc2cccnc2)cc1 | 16 | 21 | -5 | -2 | -9 | 1
CCN(C1CCCCC1)S(=O)(=O)c1ccc(S(=O)(=O)NCCc2ccncc2)cc1 | -3 | 25 | -3 | 6 | 0 | 11
CC[n+]1ccc(/C=C/c2ccc(N(C)C)cc2)c2ccccc21 | 88* | 88* | x | x | u | 87*
S=C(NCc1cccnc1)Nc1cc(Cl)cc(Cl)c1 | 2 | 13 | 19 | 0 | 7 | 8
CCCCCCCCCCOC(=O)Cn1c(COc2ccc(OC)cc2)[n+](C)c2ccccc21 | 85* | 94*! | -6 | 41 | -4 | 76*
O=C(N/N=C/c1ccccn1)c1cc(-c2ccc(Cl)cc2)nc2ccccc12 | 81* | 79 | -67 | 38 | 11 | 89*
CN1/C(=C\C(=O)Nc2cccnc2)c2ccccc2CC1(C)C | 6 | 34 | 11 | 13 | -16 | 33
Cc1cc(OCC(=O)Nc2ccccn2)c2c(C)cc(=O)oc2c1 | -12 | -6 | 2 | 8 | 49* | 13
O=C(Nc1cc(F)ccc1F)C1CCCO1 (configuration not stated) | -5 | -12 | -6 | 7 | 6 | -1
Nc1cc2ccncc2c2ccccc12 | -6 | 10 | -22 | -13 | 56* | -8
Cn1c(/C(C#N)=C(\O)c2ccc(Br)s2)nc2ccccc21 | -21 | -66 | -84 | -26 | -21 | -35
NC(=O)c1ccc(-c2noc(-c3ccccc3F)n2)cc1 | -57 | -56 | -182 | -139 | -20 | -82
O=c1c(CN2CCN(Cc3ccccc3)CC2)coc2ccc(Cl)cc12 | 0 | -14 | 14 | 0 | -1 | -1
CN(CCO)c1cc(Sc2nc3ccccc3s2)c2nonc2c1[N+](=O)[O-] | 91* | 87* | -16 | 2 | 2 | 9
CCOc1cc(/C=C2\CN(C)C/C(=C\c3ccc(O)c(OCC)c3)C2=O)ccc1O | 102* | 96* | -57 | 33 | -109 | 27
SMILES | MITF TRPM1 inh | Shn3 3UTR inh | 697 NFkB inh | Jurkat NFkB inh | LMP1 NFkB inh | Gli-Sufu antag
CCc1ccc2nc(N(CCCN(C)C)C(=O)c3ccc(S(=O)(=O)N(C)C4CCCCC4)cc3)sc2c1 | 96* | 24 | -8 | -11 | -5 | 19
CCOC(=O)c1sc2nc3c(cc2c1N)COC(C)(C)C3 | -85 | -100 | -140 | -115 | -27 | -69
CC1(C)CCN2CCC(C)(C)c3c(O)ccc1c32 | 64* | 58 | -22 | 25 | 19 | 10
Cc1cc(NCCCn2ccnc2)n2ncc(-c3ccccc3)c2n1 | 58 | 46 | -233 | -101 | 50* | 2
Cc1ccc[n+](CC(=O)c2ccccc2)c1 | x | x | -9 | -23 | x | x
CC(C)CCCCCCCCCCCCC(=O)NCC(=O)NC1C(C)OC(Nc2ncnc3nc[nH]c23)C(O)C1O (configuration not stated) | 69* | 92* | x | x | 92* | 70*
O=C(COC(=O)C1(c2ccc(Cl)cc2)CCCC1)NCc1ccco1 | 14 | 7 | -12 | 0 | -3 | -1
CCCCCCCCCCOC(=O)Cn1c(COc2ccccc2C)[n+](C)c2ccccc21 | 5 | u | 30 | 45 | 18 | 85*
COC(=O)c1nn(-c2ccc(-c3ccccc3)cc2)cc1O | 73* | 46 | -149 | -84 | 5 | 10
Cc1nnsc1C(=O)N/N=C/c1ccc2ccccc2c1O | 69* | 81 | -18 | 43 | 48* | 86*
Cn1c(=O)c2c(Nc3ccc(F)cc3)cc(=O)n(-c3ccccc3)c2n(C)c1=O | 1 | -8 | -2 | 13 | 9 | -1
CC(=O)Nc1ccc(C=NNc2nnc(NN=Cc3ccc(NC(C)=O)cc3)c3ccccc23)cc1 | -1 | 8 | x | x | 45* | -9
CCOC(=O)c1cc(=O)n2[nH]c(-c3ccc(C)cc3)cc2n1 | -1 | 4 | 8 | 0 | -8 | -6
COc1cc(OC)cc(-c2nc(-c3cccs3)no2)c1 | -44 | -66 | -22 | -59 | -21 | -57
Fc1ccc(NC(=S)NN=Cc2ccccc2Cl)cc1 | -7 | -14 | x | x | -7 | -1
O=C(O)c1ccc(C(=O)c2ccc3c(c2)C(=O)N(CCO)C3=O)cc1 | -2 | 10 | -10 | 6 | -3 | -4
CCN(CC)CCNC(=O)c1c(O)c2cc(OC)c(OC)cc2[nH]c1=O | 2 | 1 | -13 | -3 | 55* | -11
OC(CNCC1CCCO1)Cn1c2ccc(Cl)cc2c2cc(Cl)ccc21 (configuration not stated) | -59 | -16 | 15 | 10 | -36 | -1
CC(C)(C)c1ccc(CC(=O)N2CCC2(C)C(=O)NS(=O)(=O)c2ccc(F)cc2F)cc1 (configuration not stated) | x | -21 | x | x | x | x
CCCC(=O)N(CCN1CCOCC1)c1nc2cc(C)c(C)cc2s1 | -76 | -118 | -82 | -80 | -16 | -33
CCCc1[nH]nc2c1C(c1cn[nH]c1-c1ccc(F)cc1)C(C#N)=C(N)O2 (configuration not stated) | 61* | -1 | 2 | 19 | 10 | 11
CCn1c2ccccc2c2cc(/C=N/NC(=O)c3ccncc3)ccc21 | 4 | 14 | 6 | -4 | u | -3
O=C(CCSc1nc2ccccc2s1)N/N=C/c1c(O)ccc2ccccc12 | 41 | 87* | -18 | 25 | -10 | 7
CCOC(=O)C(C)(C)Sc1ncnc2nc[nH]c12 | -9 | -13 | -9 | -11 | 10 | 2
CCOc1ccc2c(ccc(/C=C/c3cc(C)c4cccnc4c3O)[n+]2C)c1 | 75* | 87* | x | x | 0 | 18
